# The campaign covered roughly 400,000 compounds. About 13,000 (3.2%) were called active. About 18% were inconclusive and are not listed. Shown is part of a subset that was picked to be rich in actives. Unmarked numbers belong to inactive results. The call rests on the fitted dose curve; in most records, active means well fitted cell-killing curve with a large enough effect; inconclusive means small, poorly fitted or top-dose-only effect, or effect the other way; inactive means flat fitted curve, though single readings scatter.
# Assay: qHTS assay for MDR1-selective chemotherapeutics: Primary screen using the drug-selected MDR subline cells KB-V1; further: nearly all actives have a fitted effect of over 60% in size
# Conditions: KB-V1 MDR cells viability, CellTiter-Glo, 72 h; series mostly up to 46.1 µM; activity change, negative = cytotoxicity: at the top concentration
# In short: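 Drug-selected KB-V1 cells, grown in DMEM lacking phenol red with 10% FBS, receive compound titrations; after three days at 37 degrees C, surviving cell ATP is quantified by CellTiter-Glo luminescence and responses normalized and curve-fitted.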
# On the % scale 0 is the no-effect control and ±100 the full control effect; potency means the concentration at half of the fitted maximal effect.
Structure (SMILES),"activity change, negative = cytotoxicity [%]",Potency
CNC(=S)N/N=C/c1ccc(OCc2ccccc2)c(Br)c1,-3.98,
CCOC(=O)C1CCN(C(=O)c2oc3ccc(S(=O)(=O)N4CCCCCC4)cc3c2C)CC1,-20,
Cc1nn(-c2ccccc2)c(Cl)c1/C=N/NC(=O)c1nn(C)cc1[N+](=O)[O-],-21.2,
COc1ccc2c(c1)O/C(=C\c1ccccc1O)C2=O,5.61,
O=C(CSc1ccc(-c2ccco2)nn1)Nc1cccc(F)c1,,10.3 µM (active)
COc1ccc(COC(=O)NC(C(=O)O)c2ccccc2)cc1 (centres undefined),0.328,
CCOC(=O)c1cc2cc(OC)ccc2n1C1CCN(C)CC1,17.4,
O=c1oc2ccccc2cc1-c1cn(-c2ccccc2)c(=S)[nH]1,,5.8 µM (active)
O=C(CN1CCSc2ccccc21)N1CCN(c2ccccc2)CC1,0,
C[C@H](CO)N1C[C@H](C)[C@H](CN(C)C(=O)Nc2ccc3c(c2)OCO3)Oc2ncc(Br)cc2C1=O,0,
COc1ccc(C(=O)N2CCCCC2c2cc(C(=O)Nc3ccc(F)c(Cl)c3)no2)cc1 (centres undefined),-11.6,
CC(C)CC1C(=O)N(Cc2cn(Cc3ccco3)nn2)CCS(=O)(=O)N1Cc1ccc(-c2ccc(Cl)c(Cl)c2)cc1 (centres undefined),1.12,
COc1ccc(Cl)cc1NC(=O)CN(C)C(=O)c1cn(-c2ccccc2)nc1-c1cccs1,-11,
O=C(CSc1nnc(-c2ccco2)n1-c1ccccc1)NCCc1ccccc1,-20.9,
Oc1ccccc1N1CCN(c2ncnc3sc(-c4ccccc4)cc23)CC1,2.18,
CC1(C(=O)NCc2ccccc2)CSCC(=O)N1CCCn1ccnc1 (centres undefined),-1.64,
Cc1ccc(Cn2c(=O)n(-c3ccc(C)cc3)c(=O)c3c2c2cc(C)ccc2n3C)cc1,21.8,
O=C(NCc1ccccc1Cl)C1=Cc2cc(Br)ccc2OC1,,inactive
CC1(C(=O)NS(=O)(=O)c2ccc(C#N)cc2)CCN1C(=O)c1ccc(C2CCCCC2)cc1 (centres undefined),-15.4,
CC1CCN(c2ccc3c(c2)S(=O)(=O)c2cc(C(=O)O)ccc2C3=O)CC1,-17.6,
CCOC(=O)CSc1nnc(-c2cccc(Br)c2)o1,17.9,
O=C(O)c1ccccc1Cc1ccc(F)c2ccccc12,10.8,

Structure (SMILES),"activity change, negative = cytotoxicity [%]",Potency
Cc1ccc(O)c(NC(=O)c2cc(-c3ccc(F)cc3)no2)c1,0,
COc1cccc(C(=O)OCC(=O)c2[nH]c(C)c(C(C)=O)c2C)c1,-9.26,
O=C(Nc1ccc(Cl)cc1)c1csc([C@@H]2O[C@H](CO)[C@H](O)[C@H](O)[C@H]2O)n1,1.61,
Cn1nnc2c(N3CCN(c4ccccc4)CC3)ncnc21,-12.8,
COC(=O)C1(C(=O)OC)C/C=C\CN(S(=O)(=O)c2ccccc2[N+](=O)[O-])CCC1,3.37,
CC(C)(C)C1CCC(=O)N2CCC[C@]2(c2ccccc2)C1 (some centres undefined),46.7,
CCc1ccc([C@@H]2CC(=O)[C@@H]3CN(S(=O)(=O)c4ccc(C)cc4)[C@H](c4ccc(Cl)cc4)C[C@@H]3N2S(=O)(=O)c2ccc(C)cc2)cc1,14.3,
Cc1ccc(S(=O)(=O)N2C[C@]3(O)C[C@@H]4C(=O)N(c5ccccc5)C(=O)[C@@H]4C[C@]3(OC(=O)NC3CC3)C2)cc1,75.5,
O=S(=O)(Cc1ccc(Cl)cc1Cl)c1ccc(Cl)cc1,,1.46 µM (active)
COc1ccc(C(=O)N2CC3(C)CC2CC(C)(C)C3)cc1OC (centres undefined),,23.1 µM (active)
COc1cccc(N(CC(=O)NC2CCCC2)C(=O)Cn2nnc(-c3ccc(C)cc3)n2)c1,-0.0355,
CC1(Oc2cccc(F)c2)CCN(Cc2ccccc2OC(F)F)C1 (centres undefined),5.33,
COc1ccc([C@H]2C[C@@H](n3cc(COC(=O)c4ccccc4)nn3)[C@H](O)CN2C(=O)c2cccs2)cc1,9.34,
Cc1ccc2nc(CN3CCN(S(=O)(=O)c4ccc(C)c(C)c4)CC3)oc2c1,15,
CCc1nnc(NC(=O)c2ccco2)s1,27.7,
COc1ccc(-c2cc(NC=O)c3ncc(-c4ccccc4)n3c2)cc1OC,,18.4 µM (active)
O=C(Cn1nnc(-c2ccc3c(c2)OCO3)n1)NCc1ccco1,17.1,
O=C(c1cccc(S(=O)(=O)Nc2ccccc2Cl)c1)N1CCN(C(=O)c2ccco2)CC1,0,
O=C(Nc1cnn(Cc2ccc(Cl)cc2)c1)C1CCCC1,,20.6 µM (active)
CN(C)c1ccc(/C=c2\[nH]c(=O)/c(=C/c3ccc(N(C)C)cc3)[nH]c2=O)cc1,7.38,
Cc1ccc(NS(=O)(=O)c2ccc(N/N=C/c3ccccc3OCC(=O)O)c([N+](=O)[O-])c2)c(C)c1,11,
CC(=C/c1ccccc1)/C=N/NC(=O)c1cc(C)oc1C,,14.6 µM (active)

Structure (SMILES),"activity change, negative = cytotoxicity [%]",Potency
COc1ccccc1CNC(=O)c1cc(=O)c2ccccc2o1,11.7,
CCn1c(Cc2ccccc2)nnc1SCC(=O)Nc1ccccc1,,20.6 µM (active)
CC1(C(=O)NCc2ccco2)Cc2c(-c3ccc4c(c3)OCO4)ccnc2O1 (centres undefined),,2.59 µM (active)
CN(C)C(CNC(=O)c1cc2ccccc2o1)c1ccccc1 (centres undefined),,16.4 µM (active)
Cc1nnc(C)n1-c1ccc(C(=O)Nc2cccc(Br)c2)cc1,7.83,
Cc1ccc(CNC(=O)CCc2c(C)nc3c(c(C)nn3-c3ccccc3)c2C)cc1,-3.47,
CCOC(=O)c1c(NC(=O)c2cc(-c3ccc(Cl)cc3)on2)sc2c1CCCC2,6.22,
C[C@H]1CN([C@@H](C)CO)S(=O)(=O)c2ccc(Br)cc2O[C@H]1CN(C)C(=O)c1cnccn1,-2.51,
Cc1cccc(CC(=O)Nc2cccc(-c3cn4cccnc4n3)c2)c1,11.6,
O=C(CSc1ncc(CO)n1Cc1ccc(F)cc1)NCc1ccco1,-4.36,
O=C(NCc1cccnc1)c1cc(C2CCCCN2C(=O)CCc2ccccc2)on1 (centres undefined),-5.51,
O=[N+]([O-])c1ccc(CN2CC(N3CC=CC3)CS2(=O)=O)cc1 (centres undefined),-6.04,
COC(=O)c1sccc1NC(=O)c1ccc(Cl)cc1,-6.52,
COc1ccc(OC)c(Cc2cnc3nc(N)nc(N)c3c2C)c1,,10.3 µM (active)
COc1ccc(CCNS(=O)(=O)c2cc(-c3cc(C)no3)ccc2C)cc1OC,14.1,
COc1ccc(C(=O)OCC(=O)Nc2cc(C)on2)cc1F,19.5,
Cc1nccn1-c1ccc(NC(=O)[C@H]2O[C@@H](n3ccc(=O)[nH]c3=O)[C@H](O)[C@@H]2O)cc1,24.1,
CCCCC(=O)OC1=CN(Cc2ccccc2)S(=O)(=O)c2ccccc21,-1.9,
COc1cc(NC(=O)c2ccccc2NS(=O)(=O)c2ccc(Cl)s2)cc(OC)c1,,10.3 µM (active)
O=C(OC12CC3CC(CC(C3)C1)C2)c1ccc(NCc2cc(O)ccc2O)cc1,,14.6 µM (active)

# — PubChem BioAssay AID1347076 (National Center for Advancing Translational Sciences (NCATS), 2019)
